Measured values as given in the supplement of paper PMC10849652.
Targets with a hit are over-represented here; the source holds about 7,900 in all. About 0.6% of all pairs of compound and target were hits. Unmarked numbers belong to inactive results.

What was measured:
Assay in all cases: log2 fold change, soluble protein after heating vs DMSO (PISA); higher = thermal stabilisation; K562 cells, 10 uM, 30 min; active = over 0.2 and 3.5 SD of the protein, either way, in both replicates (recomputed)
[1] = compound: CC[C@@H]1C(=O)N(C)c2cnc(Nc3ccc(C(=O)NC4CCN(C)CC4)cc3OC)nc2N1C1CCCC1
Procedure, shortened: (§1)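 Soluble protein was quantified by TMTpro 16plex LC-MS/MS after channel sums were equalised. It was obtained as the supernatant after 21,000xg for 90 min from pooled aliquots of K562 cells (2×10^6 cells/mL, 10 μM compound, 30 min) heated for 3 min across 48°C-58°C and extracted in PBS with 0.5% NP-40 at 4°C. Thermal stability values are relative to control samples and come from duplicates. They are given as log2 fold changes.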

volasertib = compound: CC[C@@H]1C(=O)N(C)c2cnc(Nc3ccc(C(=O)N[C@H]4CC[C@H](N5CCN(CC6CC6)CC5)CC4)cc3OC)nc2N1C(C)C [volasertib]
Procedure, shortened: as §1

[2] = compound: CC[C@H](C)N1C=C(C2=C(C=C(C=C21)C3=CN=C(C=C3)N4CCNCC4)C(=O)NCC5=C(C=C(NC5=O)C)C)C
Procedure, shortened: as §1

epoxomicin = compound: CC[C@H](C)[C@@H](C(=O)N[C@@H]([C@@H](C)O)C(=O)N[C@@H](CC(C)C)C(=O)[C@]1(CO1)C)NC(=O)[C@H]([C@@H](C)CC)N(C)C(=O)C [epoxomicin]
Procedure, shortened: as §1

[3] = compound: CCn1c(C(=O)N(C2CC2)C2CC2)cc2c3c(ncn3C)c(Nc3cc(C)n(C)n3)nc21
Procedure, shortened: as §1

[4] = compound: CCn1cc(-c2ccnc3[nH]c(-c4cccc(CN(C)C)c4)cc23)c(-c2ccc(NC(=O)N(C)C)cc2)n1
Procedure, shortened: as §1

[5] = compound: CN(C)CC(=O)Nc1ccc2[nH]c(=O)c3ccccc3c2c1
Procedure, shortened: as §1

rosiglitazone = compound: CN(CCOC1=CC=C(C=C1)C[C@H]2C(=O)NC(=O)S2)C3=CC=CC=N3 (racemic) [rosiglitazone]
Procedure, shortened: as §1

[6] = compound: CN1C2=C(C3=C1C(=O)N(N=C3)CC4=CC(=CC=C4)N)SC(=C2)S(=O)C
Procedure, shortened: as §1

[7] = compound: CN1CCC(CNc2ccc3ncc(-c4cccc(OC(F)(F)F)c4)n3n2)CC1
Procedure, shortened: as §1

Sequence of UniProt Q9Y5Q0 (Q9Y5Q0 whole entry, looked up): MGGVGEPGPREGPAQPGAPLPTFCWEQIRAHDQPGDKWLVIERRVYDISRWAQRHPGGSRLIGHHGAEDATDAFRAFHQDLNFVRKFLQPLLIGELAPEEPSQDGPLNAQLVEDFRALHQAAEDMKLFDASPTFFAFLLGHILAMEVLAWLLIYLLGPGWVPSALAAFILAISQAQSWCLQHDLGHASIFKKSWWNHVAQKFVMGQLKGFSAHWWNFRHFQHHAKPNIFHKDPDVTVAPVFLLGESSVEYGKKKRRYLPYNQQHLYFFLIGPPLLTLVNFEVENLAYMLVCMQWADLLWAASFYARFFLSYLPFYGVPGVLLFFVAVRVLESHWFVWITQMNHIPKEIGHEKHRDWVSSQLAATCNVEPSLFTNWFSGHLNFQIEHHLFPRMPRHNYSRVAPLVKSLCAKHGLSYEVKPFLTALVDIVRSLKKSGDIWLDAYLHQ
Sequence of UniProt Q7Z2Z2 (Q7Z2Z2 whole entry, looked up): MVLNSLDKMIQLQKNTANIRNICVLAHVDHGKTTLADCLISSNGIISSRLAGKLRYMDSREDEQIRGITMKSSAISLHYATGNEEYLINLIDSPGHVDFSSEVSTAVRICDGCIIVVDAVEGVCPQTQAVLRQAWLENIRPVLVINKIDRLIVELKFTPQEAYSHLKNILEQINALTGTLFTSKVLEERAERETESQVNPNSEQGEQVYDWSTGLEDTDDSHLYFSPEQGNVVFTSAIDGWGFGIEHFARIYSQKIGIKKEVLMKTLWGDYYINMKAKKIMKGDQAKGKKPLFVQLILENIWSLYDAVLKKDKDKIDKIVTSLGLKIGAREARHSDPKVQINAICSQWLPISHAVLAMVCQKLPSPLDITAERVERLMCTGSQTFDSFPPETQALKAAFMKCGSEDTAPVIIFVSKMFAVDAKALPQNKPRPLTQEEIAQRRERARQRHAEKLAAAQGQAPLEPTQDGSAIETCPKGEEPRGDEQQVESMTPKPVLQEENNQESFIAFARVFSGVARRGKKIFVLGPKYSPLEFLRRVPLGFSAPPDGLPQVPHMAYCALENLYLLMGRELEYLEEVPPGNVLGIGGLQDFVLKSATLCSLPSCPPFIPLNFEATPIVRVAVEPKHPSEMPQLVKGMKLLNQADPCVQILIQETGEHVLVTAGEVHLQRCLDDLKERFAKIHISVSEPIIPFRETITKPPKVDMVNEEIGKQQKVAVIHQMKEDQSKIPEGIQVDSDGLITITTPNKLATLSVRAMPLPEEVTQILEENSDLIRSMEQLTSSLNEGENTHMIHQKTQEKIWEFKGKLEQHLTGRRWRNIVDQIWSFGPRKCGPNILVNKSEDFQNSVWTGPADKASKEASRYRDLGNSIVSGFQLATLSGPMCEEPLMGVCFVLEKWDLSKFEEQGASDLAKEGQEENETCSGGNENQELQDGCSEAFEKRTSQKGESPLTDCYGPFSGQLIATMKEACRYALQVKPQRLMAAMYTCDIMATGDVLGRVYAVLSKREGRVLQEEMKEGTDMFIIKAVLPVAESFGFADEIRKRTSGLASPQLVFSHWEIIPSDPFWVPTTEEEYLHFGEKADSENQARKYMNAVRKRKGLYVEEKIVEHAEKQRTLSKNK
Sequence of UniProt Q9H4H8 (Q9H4H8 whole entry, looked up): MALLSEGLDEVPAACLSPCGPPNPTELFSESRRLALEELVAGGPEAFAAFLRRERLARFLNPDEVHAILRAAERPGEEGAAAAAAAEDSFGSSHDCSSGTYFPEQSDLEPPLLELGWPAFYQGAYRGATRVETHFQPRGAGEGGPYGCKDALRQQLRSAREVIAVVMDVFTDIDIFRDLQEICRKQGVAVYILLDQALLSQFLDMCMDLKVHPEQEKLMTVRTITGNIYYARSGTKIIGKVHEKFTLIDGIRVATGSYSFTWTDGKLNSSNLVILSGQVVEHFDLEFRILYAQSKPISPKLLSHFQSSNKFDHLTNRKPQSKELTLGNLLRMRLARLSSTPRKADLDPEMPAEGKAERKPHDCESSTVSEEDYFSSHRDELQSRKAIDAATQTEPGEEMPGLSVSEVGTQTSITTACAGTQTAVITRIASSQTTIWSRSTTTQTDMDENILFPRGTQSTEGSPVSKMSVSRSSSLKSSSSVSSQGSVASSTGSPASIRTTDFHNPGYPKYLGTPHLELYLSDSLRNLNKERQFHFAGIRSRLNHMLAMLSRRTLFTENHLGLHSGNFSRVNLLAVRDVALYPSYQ
Sequence of UniProt P29692 (P29692 whole entry, looked up): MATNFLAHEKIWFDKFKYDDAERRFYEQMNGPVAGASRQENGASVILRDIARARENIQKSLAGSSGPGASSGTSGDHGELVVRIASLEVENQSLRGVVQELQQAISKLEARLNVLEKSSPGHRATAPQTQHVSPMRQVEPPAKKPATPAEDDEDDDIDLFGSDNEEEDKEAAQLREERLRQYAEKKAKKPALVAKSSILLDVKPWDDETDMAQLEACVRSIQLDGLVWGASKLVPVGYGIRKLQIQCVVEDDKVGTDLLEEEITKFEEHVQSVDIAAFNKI
Sequence of UniProt O75071 (O75071 whole entry, looked up): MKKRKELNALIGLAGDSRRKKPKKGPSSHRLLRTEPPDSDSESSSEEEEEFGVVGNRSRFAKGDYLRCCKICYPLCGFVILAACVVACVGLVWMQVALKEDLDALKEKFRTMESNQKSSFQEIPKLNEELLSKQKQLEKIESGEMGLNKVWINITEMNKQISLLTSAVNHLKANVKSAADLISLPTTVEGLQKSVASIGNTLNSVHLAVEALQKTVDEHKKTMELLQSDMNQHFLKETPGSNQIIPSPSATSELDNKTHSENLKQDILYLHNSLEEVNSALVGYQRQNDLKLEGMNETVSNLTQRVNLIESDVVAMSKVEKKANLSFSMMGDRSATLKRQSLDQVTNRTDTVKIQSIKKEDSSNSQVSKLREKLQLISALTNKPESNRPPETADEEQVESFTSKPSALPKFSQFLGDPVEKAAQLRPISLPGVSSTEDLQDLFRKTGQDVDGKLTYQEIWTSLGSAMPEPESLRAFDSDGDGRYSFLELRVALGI
Sequence of UniProt Q13011 (Q13011 whole entry, looked up): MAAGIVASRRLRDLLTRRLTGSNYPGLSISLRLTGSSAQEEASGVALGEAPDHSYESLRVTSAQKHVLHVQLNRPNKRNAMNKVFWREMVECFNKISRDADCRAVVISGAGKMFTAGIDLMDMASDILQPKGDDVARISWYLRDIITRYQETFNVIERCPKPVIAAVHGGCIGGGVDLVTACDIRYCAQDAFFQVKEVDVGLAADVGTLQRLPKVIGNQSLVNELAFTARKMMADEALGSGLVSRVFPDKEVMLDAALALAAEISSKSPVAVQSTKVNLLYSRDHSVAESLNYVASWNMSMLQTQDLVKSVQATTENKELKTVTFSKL
Sequence of UniProt P10619 (P10619 whole entry, looked up): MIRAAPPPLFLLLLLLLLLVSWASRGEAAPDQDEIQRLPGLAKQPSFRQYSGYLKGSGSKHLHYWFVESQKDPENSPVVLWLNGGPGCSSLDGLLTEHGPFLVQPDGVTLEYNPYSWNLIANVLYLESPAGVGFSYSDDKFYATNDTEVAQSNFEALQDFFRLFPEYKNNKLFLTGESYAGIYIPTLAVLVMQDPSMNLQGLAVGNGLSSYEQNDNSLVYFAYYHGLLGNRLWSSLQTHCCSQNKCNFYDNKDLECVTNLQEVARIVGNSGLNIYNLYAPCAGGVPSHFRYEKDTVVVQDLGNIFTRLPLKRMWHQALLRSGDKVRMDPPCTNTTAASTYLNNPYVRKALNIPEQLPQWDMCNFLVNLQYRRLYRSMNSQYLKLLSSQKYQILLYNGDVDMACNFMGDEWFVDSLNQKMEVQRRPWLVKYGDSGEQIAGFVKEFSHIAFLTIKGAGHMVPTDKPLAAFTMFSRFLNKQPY
Sequence of UniProt P49366 (P49366 whole entry, looked up): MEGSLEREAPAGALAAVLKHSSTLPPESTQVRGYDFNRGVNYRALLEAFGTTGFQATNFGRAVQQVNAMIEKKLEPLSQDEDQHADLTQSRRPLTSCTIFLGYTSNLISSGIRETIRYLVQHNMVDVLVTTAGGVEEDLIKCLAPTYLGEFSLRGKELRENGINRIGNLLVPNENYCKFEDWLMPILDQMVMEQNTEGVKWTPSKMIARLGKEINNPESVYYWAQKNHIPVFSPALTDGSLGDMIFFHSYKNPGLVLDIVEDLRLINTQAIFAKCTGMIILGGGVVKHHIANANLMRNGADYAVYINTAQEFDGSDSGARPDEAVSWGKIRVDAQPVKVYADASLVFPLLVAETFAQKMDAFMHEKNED
Sequence of UniProt Q96EV8 (Q96EV8 whole entry, looked up): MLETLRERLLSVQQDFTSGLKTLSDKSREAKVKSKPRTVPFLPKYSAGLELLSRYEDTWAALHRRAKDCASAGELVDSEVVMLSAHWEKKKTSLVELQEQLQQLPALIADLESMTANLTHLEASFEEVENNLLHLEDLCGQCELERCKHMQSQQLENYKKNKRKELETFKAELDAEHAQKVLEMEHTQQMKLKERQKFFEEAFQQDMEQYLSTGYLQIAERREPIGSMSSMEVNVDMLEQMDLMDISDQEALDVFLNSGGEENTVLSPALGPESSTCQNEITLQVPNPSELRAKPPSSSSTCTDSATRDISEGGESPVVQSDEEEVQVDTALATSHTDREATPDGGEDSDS
Sequence of UniProt Q96GG9 (Q96GG9 whole entry, looked up): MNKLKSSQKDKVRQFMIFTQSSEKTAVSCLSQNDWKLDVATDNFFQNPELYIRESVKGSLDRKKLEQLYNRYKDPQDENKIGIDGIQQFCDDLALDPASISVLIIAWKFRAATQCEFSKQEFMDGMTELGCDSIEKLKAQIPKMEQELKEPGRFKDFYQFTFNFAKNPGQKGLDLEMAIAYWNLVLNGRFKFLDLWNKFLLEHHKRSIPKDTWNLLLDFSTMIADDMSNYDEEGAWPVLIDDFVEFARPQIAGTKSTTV
Sequence of UniProt P13498 (P13498 whole entry, looked up): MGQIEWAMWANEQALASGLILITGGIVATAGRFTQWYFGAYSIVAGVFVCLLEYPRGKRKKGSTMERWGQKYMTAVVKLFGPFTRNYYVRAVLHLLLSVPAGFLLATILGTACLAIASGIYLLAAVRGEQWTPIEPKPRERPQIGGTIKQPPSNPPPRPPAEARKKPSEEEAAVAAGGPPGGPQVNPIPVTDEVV

Row | Target | log2 fold change [1] | log2 fold change (volasertib) | log2 fold change [2] | log2 fold change (epoxomicin) | log2 fold change [3] | log2 fold change [4] | log2 fold change [5] | log2 fold change (rosiglitazone) | log2 fold change [6] | log2 fold change [7]
1 | DCUN1D1 (UniProt Q96GG9) | -0.1 | -0.276 (active) | 0.018 | 0.048 | -0.006 | -0.061 | 0.03 | 0.013 | -0.056 | -0.178
2 | ETNK1 (UniProt Q9HBU6) | 0.021 | -0.24 | 0.021 | 0.157 | -0.03 | 0.059 | 0.121 | 0 | -0.14 | 0.041
3 | DPYSL2 (UniProt Q16555) | 0.055 | -0.037 | 0.014 | 0.129 | -0.071 | -0.073 | 0.11 | 0.039 | -0.058 | -0.067
4 | ECH1 (UniProt Q13011) | 0.019 | 0.276 | 0.024 | 0.036 | -0.032 | -0.021 | 0.023 | 0.052 | -0.041 | 0.694 (active)
5 | CUX1 isoform 2 (UniProt Q13948) | -0.055 | -0.188 | 0 | -0.002 | -0.112 | 0.043 | 0.317 | 0.033 | 0.016 | 0.055
6 | EEA1 (UniProt Q15075) | 0.036 | 0.031 | -0.024 | 0.017 | -0.002 | 0.019 | -0.038 | -0.014 | -0.023 | 0.001
7 | DYRK1A isoform 2 (UniProt Q13627) | 0.015 | -0.005 | 0.104 | 0.048 | -0.012 | -0.05 | 0.014 | 0.036 | -0.024 | -0.086
8 | DTNBP1 (UniProt Q96EV8) | -0.017 | 0.009 | -0.002 | 0.048 | 0.026 | -0.086 | -0.009 | 0.016 | -0.028 | 0.01
9 | DCAF10 (UniProt Q5QP82) | -0.003 | 0.029 | -0.038 | -0.102 | -0.049 | -0.018 | -0.043 | -0.015 | -0.026 | 0.022
10 | CTNNB1 (UniProt P35222) | 0.2 | -0.162 | -0.116 | 0.887 (active) | -0.027 | -0.304 | -0.151 | 0.124 | -0.185 | 0.379
11 | FAM50A (UniProt Q14320) | -0.158 | -0.258 (active) | 0.06 | 0.058 | -0.022 | 0.053 | 0.029 | 0.001 | -0.07 | -0.052
12 | DNAJC7 (UniProt Q99615) | -0.079 | -0.266 (active) | 0.104 | 0.073 | -0.014 | -0.025 | 0.014 | 0.017 | -0.052 | -0.142
13 | EEF1D isoform 2 (UniProt P29692) | -0.089 | -0.336 (active) | -0.001 | 0.008 | -0.031 | 0.05 | -0.022 | 0.019 | 0.015 | -0.039
14 | ERCC2 (UniProt P18074) | -0.015 | -0.258 | 0.043 | 0.326 (active) | 0.003 | -0.076 | -0.019 | 0.007 | 0.013 | -0.153
15 | EOGT (UniProt Q5NDL2) | -0.004 | 0.013 | -0.037 | 0.05 | -0.007 | 0.001 | 0 | 0.022 | 0.021 | 0.062
16 | EXOC2 (UniProt Q96KP1) | -0.13 | -0.463 | -0.041 | 0 | -0.089 | 0.044 | 0.058 | 0.01 | 0.123 | -0.386 (active)
17 | FAM83D (UniProt Q9H4H8) | -0.097 | -0.139 | 0 | -0.082 | -0.074 | -0.115 | 0.085 | 0.081 | 0.006 | 0.042
18 | E2F4 (UniProt Q16254) | -0.057 | -0.139 | 0.036 | -0.008 | -0.017 | -0.025 | -0.024 | 0.056 | 0.009 | -0.245 (active)
19 | DTWD2 (UniProt Q8NBA8) | -0.047 | -0.048 | 0.057 | -0.015 | 0.057 | -0.018 | -0.106 | 0.005 | -0.066 | 0.035
20 | EFL1 (UniProt Q7Z2Z2) | -0.024 | -0.245 (active) | 0.014 | 0.008 | -0.008 | -0.006 | 0.025 | 0.019 | -0.037 | -0.091
21 | CTSZ (UniProt Q9UBR2) | -0.954 (active) | -1.54 (active) | -0.058 | 0.02 | 0.022 | 0 | -0.026 | -0.028 | -0.087 | -0.843 (active)
22 | EDC3 (UniProt Q96F86) | -0.006 | -0.192 | 0.057 | 0.003 | -0.03 | -0.031 | 0.058 | 0.067 | 0.094 | -0.251
23 | EFCAB14 (UniProt O75071) | -0.033 | -0.089 | -0.078 | 0.068 | 0.045 | 0.06 | -0.018 | -0.009 | 0.028 | -0.178
24 | FADS3 (UniProt Q9Y5Q0) | -0.02 | 0.095 | 0.013 | -0.016 | 0.046 | -0.116 | -0.05 | -0.019 | -0.13 | -0.231
25 | DHPS (UniProt P49366) | 0.045 | 0.028 | 0.001 | 0.046 | -0.002 | 0.014 | -0.012 | -0.01 | -0.017 | -0.049
26 | ECPAS (UniProt Q5VYK3) | -0.188 | -0.602 (active) | 0.093 | 0.614 (active) | -0.097 | -0.029 | 0.079 | 0.041 | 0.026 | -0.143
27 | EHBP1L1 (UniProt Q8N3D4) | -0.035 | -0.307 (active) | 0.091 | 0.072 | 0.012 | -0.055 | 0.029 | 0.094 | 0.077 | 0.101
28 | CTSA (UniProt P10619) | -1.24 (active) | -1.57 (active) | -0.037 | -0.003 | -0.031 | 0.018 | 0.011 | -0.017 | -0.007 | -1.44 (active)
29 | DAG1 (UniProt Q14118) | 0.149 | 0.048 | -0.008 | 0.023 | -0.039 | -0.044 | 0.012 | -0.007 | -0.075 | 0.243 (active)
30 | CYBA (UniProt P13498) | -0.091 | -0.125 | -0.026 | 0.037 | 0.047 | 0.074 | -0.02 | 0.058 | -0.064 | -0.04
